Among the test systems are HCT-15 colon; HT29 colon; SNB-75 CNS; SNB-19 CNS; U251 CNS; PC-3 prostate; SK-MEL-5 melanoma; UACC-62 melanoma; LOX IMVI melanoma; SK-MEL-28 melanoma; SK-MEL-2 melanoma; EKVX NSCLC; SN12C renal; UO-31 renal; TK-10 renal; ACHN renal; CAKI-1 renal; A498 renal; CCRF-CEM leukemia; MOLT-4 leukemia.
Assay in all cases: NCI-60 one-dose screen, 48 h (100 = growth as untreated, 0 = no growth, -100 = all killed)
Holding throughout (conditions): 10 µM unless noted

About 83,000 compounds went through this panel and 20% of them were active in at least one assay; those are over-represented in the sample as a whole.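 Single-dose data. Exposure time 48 hours. Values below 10 considered active.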 A number with no mark means an inactive call. Active and inactive are the calls of the source.

Regarding `O=C1/C(=C/c2ccccc2Br)COc2ccc(O)c(O)c21`, the growth is -1.56% (active) with HCT-15 colon; 47.6% in the test with HT29 colon; 23.2% with SNB-75 CNS; 27% in the test on SNB-19 CNS; 4.99% (active) in the test with U251 CNS; 15.6% in the test on PC-3 prostate. Moreover, the growth in the test on SK-MEL-5 melanoma was 46.9%; in the test with UACC-62 melanoma, 6.99% (active); in the test on LOX IMVI melanoma, -76% (active); in the test with SK-MEL-28 melanoma it was 42.3%; in the test with SK-MEL-2 melanoma, 48.8%; in the test on EKVX NSCLC, 61.7%. Also, the growth with SN12C renal is -67.6% (active); in the test with UO-31 renal, -92.1% (active); with TK-10 renal, 29.5%; in the test with ACHN renal, -44.9% (active); in the test with CAKI-1 renal, 22.2%; with A498 renal, 116%. For the same compound, the growth with CCRF-CEM leukemia is 1.62% (active); in the test on MOLT-4 leukemia, 2.79% (active).

Regarding `COC1=CC(c2ccc[nH]2)=N/C1=C\c1[nH]c(C)c(C(=O)OCc2ccccc2)c1C`, the growth in the test on HCT-15 colon is -35.4% (active); in the test with HT29 colon, -19.4% (active); with SNB-75 CNS, -21.4% (active); in the test on SNB-19 CNS, 18.5%; in the test with U251 CNS it was -47% (active); in the test on PC-3 prostate, 10.4%. Moreover, the growth was -99.5% (active) with SK-MEL-5 melanoma; -52.6% (active) with UACC-62 melanoma; -90.6% (active) in the test on LOX IMVI melanoma; -59.4% (active) with SK-MEL-28 melanoma; -63.1% (active) in the test on SK-MEL-2 melanoma; -33.5% (active) with EKVX NSCLC. The growth with SN12C renal was -29.4% (active); in the test with UO-31 renal, -87.9% (active); in the test on TK-10 renal, -4.94% (active); with ACHN renal, -86.1% (active); in the test on CAKI-1 renal, -40.7% (active); in the test with A498 renal, -37.7% (active). In addition, the results for the growth in the test on CCRF-CEM leukemia and in the test on MOLT-4 leukemia were 13.4% and -7.67% (active), respectively.

For `CN(CCn1sc(=O)n(Cc2ccccc2)c1=O)Cc1ccc2c(Cl)cc(Cl)c(O)c2n1`, the growth in the test on HCT-15 colon is 16.3%; with HT29 colon it was 39.9%; in the test with SNB-75 CNS it was 74.6%; in the test on SNB-19 CNS it was 39.7%; with U251 CNS it was 27%; with PC-3 prostate, 35.5%. Moreover, the growth is 59.5% in the test on SK-MEL-5 melanoma; 29.8% in the test with UACC-62 melanoma; 30.7% with LOX IMVI melanoma; 59.8% with SK-MEL-28 melanoma; 66.9% in the test with SK-MEL-2 melanoma; 35.9% with EKVX NSCLC. Also, the growth with SN12C renal is 34.7%; with UO-31 renal, -11.7% (active); in the test with TK-10 renal, 63.7%; in the test on ACHN renal, 27.8%; with CAKI-1 renal it was 46.4%; in the test with A498 renal, 68.4%. Further, the growth in the test on CCRF-CEM leukemia was 27.6%; in the test with MOLT-4 leukemia it was 27.7%.

Consider `C=C(C)[C@@H]1CC[C@]2(C(=O)NCCNCCN)CC[C@]3(C)[C@H](CC[C@@H]4[C@@]5(C)C/C(=C/c6ccncc6)C(=O)C(C)(C)[C@@H]5CC[C@]43C)[C@@H]12`, for which the growth was 91.4% with HCT-15 colon; 96% with HT29 colon; 78.1% in the test with SNB-75 CNS; 90.2% with SNB-19 CNS; 91.2% in the test on U251 CNS; 88.8% in the test with PC-3 prostate. Further, the growth was 96.3% in the test on SK-MEL-5 melanoma; 86.6% in the test on UACC-62 melanoma; 96% in the test with LOX IMVI melanoma; 99.2% with SK-MEL-28 melanoma; 108% in the test on SK-MEL-2 melanoma; 92.2% with EKVX NSCLC. For the same compound, the growth with SN12C renal is 96.5%; with UO-31 renal it was 83.5%; with TK-10 renal it was 118%; with ACHN renal, 100%; with CAKI-1 renal, 85.6%; in the test on A498 renal, 95.7%. Further, the growth in the test with CCRF-CEM leukemia is 97.1%; with MOLT-4 leukemia, 82.9%.

On to `O=C(NNc1nccc(Nc2ccc(S(=O)(=O)Nc3ccncc3)cc2)n1)c1ccccc1`, for which the growth in the test with HCT-15 colon is 107%; in the test with HT29 colon it was 94.4%; in the test with SNB-75 CNS it was 99%; with SNB-19 CNS it was 109%; in the test with U251 CNS, 99.6%; in the test with PC-3 prostate, 100%. The growth was 102% with SK-MEL-5 melanoma; 101% in the test with UACC-62 melanoma; -40.5% (active) in the test on LOX IMVI melanoma; 106% in the test on SK-MEL-28 melanoma; 106% in the test on SK-MEL-2 melanoma; 104% in the test on EKVX NSCLC. Also, the growth with SN12C renal was 107%; with UO-31 renal it was 93.9%; with TK-10 renal, 95.3%; with ACHN renal it was 104%; with CAKI-1 renal, 92.8%; with A498 renal, 103%. Further, the growth was 111% in the test on CCRF-CEM leukemia and 96.7% with MOLT-4 leukemia.

As for `C#Cc1cccc(Nc2ncnc3ccc(-c4cnc(N)nc4)cc23)c1`, the growth with HCT-15 colon is 23.1%; in the test on HT29 colon, 48%; in the test with SNB-75 CNS, 6.34% (active); in the test on SNB-19 CNS, 47.2%; with U251 CNS, 54.7%; in the test with PC-3 prostate, 27.1%. Moreover, the growth in the test on SK-MEL-5 melanoma is 32.7%; with UACC-62 melanoma, 24.8%; with LOX IMVI melanoma, 22.2%; in the test with SK-MEL-28 melanoma, 38.1%; in the test with SK-MEL-2 melanoma it was 19.8%; with EKVX NSCLC it was 2.36% (active). In addition, the growth with SN12C renal is 7.3% (active); in the test with UO-31 renal, -5.12% (active); in the test with TK-10 renal, -9.72% (active); with ACHN renal it was 3.99% (active); in the test with CAKI-1 renal it was 2.19% (active); in the test with A498 renal, -44.6% (active). Moreover, the figures for the growth in the test on CCRF-CEM leukemia and with MOLT-4 leukemia were 35.7% and 19.6%, respectively.

Take `Cc1ccc(-c2nc3nc(-c4ccccc4)nc(N4CCNCC4)c3o2)cc1`: the growth with HCT-15 colon is -77% (active); in the test with HT29 colon, -74.4% (active); with SNB-75 CNS, -90.7% (active); with SNB-19 CNS it was -80.6% (active); in the test on U251 CNS, -90.2% (active); in the test with PC-3 prostate, -81.6% (active). In addition, the growth is -95.8% (active) in the test on SK-MEL-5 melanoma; -87.8% (active) in the test on UACC-62 melanoma; -78.6% (active) in the test on LOX IMVI melanoma; -90.1% (active) in the test with SK-MEL-28 melanoma; -92.7% (active) in the test on SK-MEL-2 melanoma; -65.5% (active) in the test on EKVX NSCLC. The growth in the test on SN12C renal is -78.3% (active); in the test on UO-31 renal, -91.8% (active); in the test with TK-10 renal, -96.5% (active); in the test on ACHN renal it was -97.2% (active); with CAKI-1 renal, -99% (active); in the test on A498 renal, -88.7% (active). The growth is -69.3% (active) in the test with CCRF-CEM leukemia and -69.2% (active) in the test with MOLT-4 leukemia.

For the origin of these results see PubChem BioAssay (NCI).
